Laboratory results: PubChem BioAssay (Tox21)
Records with an inconclusive call do not appear. The source made the active and inactive calls. The call rests on the fitted dose curve; in most records, active means well fitted curve in the direction sought with a large enough effect in the repeat runs; inconclusive means weak or mixed curves; inactive means no such curve, though single readings can be large; an effect the other way counts as inactive or inconclusive.

Columns and labels:
[1] = qHTS RealTime-Glo MT Cell Viability Assay in HEK293 cells - 16 hour (AID 1224872); further: nearly all actives have a fitted effect of over 50% in size; further: potency means the concentration at half of the fitted maximal effect
Summary of the method: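 Assay medium contained NanoLuc luciferase plus cell-permeant prosubstrate, added with HEK293 cells at 600 cells/well. After 5 h at 37 C/5% CO2 compounds were added; plates stayed at 37 C for 40 h with serial luminescence reads.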

[2] = qHTS RealTime-Glo MT Cell Viability Assay in HepG2 cells - 8 hour (AID 1224873); further: nearly all actives have a fitted effect of over 55% in size
Summary of the method: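 HepG2 cells (600/well) mixed with RealTime-Glo MT reagent, settled 5 h at 37 C/5% CO2 before compound addition. Nonlytic NanoLuc luminescence from viable-cell prosubstrate reduction read repeatedly during 40 h treatment at 37 C.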

[3] = qHTS RealTime-Glo MT Cell Viability Assay in HEK293 cells - 40 hour (AID 1224874); conditions: RealTime-Glo luminescence; max response: stronger effect = lower value; further: nearly all actives have a fitted effect of over 50% in size; further: potency means the concentration at half of the fitted maximal effect
Summary of the method: (§1)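 Kinetic, non-lysing viability readout. Seed HEK293 (600/well) with reagent, incubate 5 h at 37 C/5% CO2, pin 23 nL compound in DMSO, incubate at 37 C, read luminescence at 0, 8, 16, 24, 32, 40 h.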

[4] = A CellTox Green Cytotoxicity Assay to monitor cytotoxicity in HepG2 cells - 16 hour (AID 1224876); further: nearly all actives have a fitted effect of over 45% in size; further: potency means the concentration at half of the fitted maximal effect
Summary of the method: (§2)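 Cytotoxicity was tracked as dead-cell DNA fluorescence in HepG2 cells treated with test compounds at 37 C; each time-point value comes from one kinetic series spanning 0, 8, 16, 24, 32 and 40 h.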

[5] = qHTS RealTime-Glo MT Cell Viability Assay in HepG2 cells - 32 hour (AID 1224877); further: nearly all actives have a fitted effect of over 55% in size
Summary of the method: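 qHTS, HepG2, 600 cells/well, RealTime-Glo (NanoLuc + prosubstrate) added with cells; 5 h preincubation; DMSO compound addition; 37 C; luminescence at 0/8/16/24/32/40 h.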

[6] = A CellTox Green Cytotoxicity Assay to monitor cytotoxicity in HepG2 cells - 24 hour (AID 1224878); further: nearly all actives have a fitted effect of over 45% in size; further: potency means the concentration at half of the fitted maximal effect
Summary of the method: as §2

[7] = A CellTox Green Cytotoxicity Assay to monitor cytotoxicity in HepG2 cells - 40 hour (AID 1224879); further: nearly all actives have a fitted effect of over 40% in size; further: potency means the concentration at half of the fitted maximal effect
Summary of the method: as §2

[8] = qHTS RealTime-Glo MT Cell Viability Assay in HEK293 cells - 0 hour (AID 1224880); further: top concentration of the series differs between compounds; nearly all actives have a fitted effect of over 45% in size
Summary of the method: as §1

[9] = A CellTox Green Cytotoxicity Assay to monitor cytotoxicity in HEK293 cells - 32 hour (AID 1224881); further: nearly all actives have a fitted effect of over 40% in size
Summary of the method: (§3)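 Real-time, in one plate: 600 HEK293 cells/well with dead-cell DNA dye, pinned compound after 5 h, 37 C incubation over 40 h; viable cells give no appreciable fluorescence.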

[10] = A CellTox Green Cytotoxicity Assay to monitor cytotoxicity in HEK293 cells - 24 hour (AID 1224875); further: series mostly up to about 77 µM; nearly all actives have a fitted effect of over 45% in size
Summary of the method: as §3
On the % scale 0 is the no-effect control and ±100 the full control effect.

COc1cc(Cl)ccc1Cl
inactive: Potency [1] | outcome [2] | max response [3] -0.591% | Potency [4] | Potency [5] | Potency [6] | Potency [7] | outcome [8]

CC(=O)OC1C2(C)CCC(C2)C1(C)C (centres undefined)
inactive: Potency [1] | outcome [2] | max response [3] -0.0469% | Potency [4] | Potency [5] | Potency [6] | Potency [7] | outcome [8] | Potency [9]

O=C(CC(=O)C(F)(F)F)c1ccccc1
inactive: Potency [1] | outcome [2] | max response [3] -4.62% | Potency [4] | Potency [5] | Potency [6] | Potency [7] | outcome [8] | Potency [9]

O=C(CCCl)NCc1ccccc1
inactive: Potency [1] | outcome [2] | max response [3] -3.01% | Potency [4] | Potency [5] | Potency [6] | Potency [7] | outcome [8] | Potency [9]

CCOC(=O)C1CC(=O)C(=C(O)C2CC2)C(=O)C1 (centres undefined)
inactive: Potency [1] | outcome [2] | max response [3] 0.979% | Potency [4] | Potency [5] | Potency [6] | Potency [7] | outcome [8] | Potency [9]

CN1CCN(N)CC1
inactive: Potency [1] | outcome [2] | Potency [10] | Potency [4] | Potency [5] | Potency [6] | Potency [7] | outcome [8] | Potency [9]

CCC(=O)c1ccc2c(c1)N(CCCN(C)C)c1ccccc1S2
active: Potency [1] 10.7 µM | Potency [3] 19 µM
inactive: outcome [2] | Potency [10] | Potency [5] | outcome [8] | Potency [9]

CN1CCN(C2=Nc3ccccc3Oc3ccc(Cl)cc32)CC1
inactive: Potency [1] | outcome [2] | max response [3] -25.8% | Potency [10] | Potency [4] | Potency [5] | outcome [8] | Potency [9]
active: Potency [7] 19 µM

CC(C)=CCC[C@](C)(O)[C@@H]1CC=C(C)CC1
active: Potency [4] 43.6 µM | Potency [6] 43.6 µM | Potency [7] 49 µM
inactive: Potency [1] | outcome [2] | Potency [10] | Potency [5] | outcome [8]

CC(C)c1ccccc1
inactive: Potency [1] | outcome [2] | max response [3] 1.09% | Potency [4] | Potency [5] | Potency [6] | Potency [7] | outcome [8] | Potency [9]

Cc1ccc(C(C)C)cc1O
inactive: Potency [1] | outcome [2] | max response [3] -12% | Potency [10] | Potency [5] | outcome [8]

CC(C)Nc1nc(N)nc(Cl)n1
inactive: Potency [1] | outcome [2] | max response [3] 10.6% | Potency [4] | Potency [5] | Potency [6] | Potency [7] | outcome [8] | Potency [9]

Cc1cc(NS(=O)(=O)c2ccc(N)cc2)nc(C)n1
inactive: Potency [1] | outcome [2] | max response [3] -0.863% | Potency [10] | Potency [5] | outcome [8] | Potency [9]

CCOC(=O)NCCC[Si](OCC)(OCC)OCC
inactive: Potency [1] | outcome [2] | max response [3] 4.72% | Potency [4] | Potency [5] | Potency [6] | Potency [7] | outcome [8] | Potency [9]

CCCCCCC
inactive: Potency [1] | outcome [2] | Potency [10] | Potency [4] | Potency [5] | Potency [6] | Potency [7] | outcome [8] | Potency [9]

CCCc1c2oc(C(=O)O)cc(=O)c2cc2c(=O)cc(C(=O)O)n(CC)c12
inactive: Potency [1] | outcome [2] | max response [3] 1.42% | Potency [4] | Potency [5] | Potency [6] | Potency [7] | outcome [8]

CCCCNCCCC
inactive: Potency [1] | outcome [2] | Potency [10] | Potency [4] | Potency [5] | Potency [6] | Potency [7] | outcome [8] | Potency [9]

Cc1nc(-c2ccccn2)ncc1C(=O)Nn1cc(C)c2cc(F)ccc21
active: Potency [1] 1.74 µM
inactive: outcome [2] | Potency [10] | Potency [4] | Potency [5] | Potency [6] | Potency [7] | outcome [8] | Potency [9]

CCOC(=O)COc1ccc2c(c1)CC(NCC(O)c1cccc(Cl)c1)CC2 (centres undefined)
active: Potency [4] 44 µM
inactive: Potency [1] | outcome [2] | max response [3] -17.8% | Potency [5]

C[C@]12CCC(=O)C=C1CC[C@@H]1[C@@H]2CC[C@@]2(C)[C@H]1CC[C@]2(O)C(=O)CO
inactive: Potency [1] | outcome [2] | Potency [10] | Potency [4] | Potency [5] | Potency [6] | Potency [7] | outcome [8] | Potency [9]

CCCCCCCCCCCCCCCCOP(=O)([O-])OCC[N+](C)(C)C
inactive: Potency [1] | outcome [2] | max response [3] -6.12% | Potency [10] | Potency [5] | outcome [8] | Potency [9]

CO[Si](C)(C)OC
inactive: Potency [1] | outcome [2] | Potency [10] | Potency [4] | Potency [5] | Potency [6] | Potency [7] | outcome [8] | Potency [9]

CCOc1ccc(OCC)c(Cl)c1
inactive: Potency [1] | outcome [2] | max response [3] 5.94% | Potency [4] | Potency [5] | Potency [6] | Potency [7] | outcome [8] | Potency [9]

CN(CCCN1c2ccccc2CCc2ccccc21)CC(=O)c1ccc(Cl)cc1
active: Potency [7] 21.3 µM
inactive: Potency [1] | outcome [2] | Potency [10] | Potency [4] | Potency [5] | Potency [6] | outcome [8] | Potency [9]

CC1=CC(=O)CC(C)(C)C1=O
inactive: Potency [1] | outcome [2] | Potency [10] | Potency [4] | Potency [5] | Potency [6] | Potency [7] | outcome [8] | Potency [9]

CCOC(=O)c1ccccc1O
inactive: Potency [1] | max response [3] 4.34% | Potency [10] | Potency [4] | Potency [5] | Potency [6] | Potency [7] | outcome [8] | Potency [9]

CN1CCN(C2=Nc3cc(F)ccc3Cc3ccccc32)CC1
inactive: Potency [1] | outcome [2] | Potency [10] | Potency [4] | Potency [5] | Potency [6] | Potency [7] | outcome [8] | Potency [9]

OCC(CBr)(CBr)CBr
inactive: Potency [1] | outcome [2] | Potency [4] | Potency [5] | Potency [6] | Potency [7] | outcome [8] | Potency [9]

CC(Oc1c(Cl)cccc1Cl)C1=NCCN1 (centres undefined)
inactive: Potency [1] | max response [3] -8.42% | Potency [10] | Potency [4] | Potency [5] | Potency [6] | Potency [7] | outcome [8] | Potency [9]
